Source: paper PMC7862700, “An all-to-all approach to the identification of sequence-specific readers for epigenetic DNA modifications on cytosine”

What was measured:
Assay in all cases: DAPPL (digital affinity profiling via proximity ligation, sequencing); 10 mM Tris-HCl pH 7.5, 50 mM NaCl, 1 mM DTT, 4% glycerol, room temperature, 30 min; GST-TFs on glutathione beads, 16-mer random dsDNA library, 0.1% formaldehyde crosslink after washing; high values mean tight binding
[1] = biological target: T1, FEV (Homo sapiens, UniProt Q99581 1-238); details: protein: recombinant; tags: N-terminal GST; dsDNA, one strand shown
T1 sequence: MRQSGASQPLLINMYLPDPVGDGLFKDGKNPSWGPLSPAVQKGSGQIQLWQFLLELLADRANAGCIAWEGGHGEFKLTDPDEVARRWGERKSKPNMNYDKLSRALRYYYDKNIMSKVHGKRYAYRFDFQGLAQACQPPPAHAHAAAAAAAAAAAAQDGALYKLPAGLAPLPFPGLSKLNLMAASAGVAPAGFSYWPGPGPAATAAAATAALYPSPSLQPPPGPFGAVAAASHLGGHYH
How it was run: (§1)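 Beads coated with glutathione captured GST-fused human transcription factors that had been expressed in yeast, and the factors were then given DNA barcodes and pooled with a tag-only sample. The pools were incubated with 200 nmole of a random double-stranded 16-mer DNA library in Tris/NaCl/DTT/glycerol buffer for 30 min at room temperature, washed, crosslinked with 0.1% formaldehyde and proximity-ligated with BsaI/T4 ligase at 37 °C for 1 h. PCR amplification and Illumina NextSeq500 sequencing came last. Binding signal is each hexamer's read frequency for a factor divided by its frequency for the tag-only sample.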

[2] = biological target: ETV5 (Homo sapiens, UniProt P41161 1-510); details: protein: recombinant; tags: N-terminal GST; dsDNA, one strand shown
How it was run: as §1

[3] = biological target: HSF1 (Homo sapiens, UniProt Q00613 1-529); details: protein: recombinant; tags: N-terminal GST; chain copies: 3; dsDNA, one strand shown
How it was run: as §1

[4] = biological target: T2, SPIC (Homo sapiens, UniProt Q8N5J4 1-248); details: protein: recombinant; tags: N-terminal GST; dsDNA, one strand shown
T2 sequence: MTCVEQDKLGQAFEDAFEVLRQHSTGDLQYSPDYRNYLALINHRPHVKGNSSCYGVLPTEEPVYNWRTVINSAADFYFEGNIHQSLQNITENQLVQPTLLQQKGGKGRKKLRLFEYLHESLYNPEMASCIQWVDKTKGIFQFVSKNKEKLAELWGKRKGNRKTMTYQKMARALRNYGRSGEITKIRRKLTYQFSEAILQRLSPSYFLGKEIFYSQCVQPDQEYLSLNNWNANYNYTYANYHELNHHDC
How it was run: as §1

[5] = biological target: ELF4 (Homo sapiens, UniProt Q99607 1-663); details: protein: recombinant; tags: N-terminal GST; dsDNA, one strand shown
How it was run: as §1

[6] = biological target: T3, ELK4 (Homo sapiens, UniProt P28324-2 1-405); details: protein: recombinant; tags: N-terminal GST; dsDNA, one strand shown
T3 sequence: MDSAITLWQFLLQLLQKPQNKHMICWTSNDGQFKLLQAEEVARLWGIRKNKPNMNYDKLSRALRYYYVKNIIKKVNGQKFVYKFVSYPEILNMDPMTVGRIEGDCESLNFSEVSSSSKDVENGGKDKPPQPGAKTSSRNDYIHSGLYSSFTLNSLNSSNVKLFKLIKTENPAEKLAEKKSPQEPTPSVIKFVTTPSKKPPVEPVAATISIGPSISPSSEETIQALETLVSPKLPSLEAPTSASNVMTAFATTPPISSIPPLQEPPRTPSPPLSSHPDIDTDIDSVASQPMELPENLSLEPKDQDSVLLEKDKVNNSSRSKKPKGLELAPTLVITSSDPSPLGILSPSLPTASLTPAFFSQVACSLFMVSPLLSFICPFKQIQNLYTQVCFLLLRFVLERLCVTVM
How it was run: as §1

[7] = biological target: T4, ETV2 (Homo sapiens, UniProt O00321 1-342); details: protein: recombinant; tags: N-terminal GST; dsDNA, one strand shown
T4 sequence: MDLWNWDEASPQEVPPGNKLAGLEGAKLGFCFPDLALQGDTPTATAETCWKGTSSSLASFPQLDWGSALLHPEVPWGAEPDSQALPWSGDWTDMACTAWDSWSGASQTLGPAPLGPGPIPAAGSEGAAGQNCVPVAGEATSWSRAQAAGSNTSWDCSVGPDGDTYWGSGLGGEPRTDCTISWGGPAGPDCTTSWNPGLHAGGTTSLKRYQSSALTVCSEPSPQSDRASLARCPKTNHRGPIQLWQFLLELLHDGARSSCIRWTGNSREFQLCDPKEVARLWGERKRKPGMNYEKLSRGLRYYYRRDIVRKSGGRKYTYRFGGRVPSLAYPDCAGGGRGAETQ
How it was run: as §1

[8] = biological target: T5, ELF3 (Homo sapiens, UniProt P78545 1-371); details: protein: recombinant; tags: N-terminal GST; dsDNA, one strand shown
T5 sequence: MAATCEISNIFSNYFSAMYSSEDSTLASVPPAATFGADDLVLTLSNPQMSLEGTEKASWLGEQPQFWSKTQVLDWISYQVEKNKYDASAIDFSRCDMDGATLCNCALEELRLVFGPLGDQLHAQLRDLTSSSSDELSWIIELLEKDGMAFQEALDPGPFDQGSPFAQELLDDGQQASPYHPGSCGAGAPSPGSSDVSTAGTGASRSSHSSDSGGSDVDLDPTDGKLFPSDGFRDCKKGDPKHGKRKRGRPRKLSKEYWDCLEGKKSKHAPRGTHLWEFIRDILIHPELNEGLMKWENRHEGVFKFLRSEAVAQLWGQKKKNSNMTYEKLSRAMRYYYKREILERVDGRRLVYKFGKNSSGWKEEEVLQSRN
How it was run: as §1

[9] = biological target: CRX (Homo sapiens, UniProt O43186 1-299); details: protein: recombinant; tags: N-terminal GST; dsDNA, one strand shown
How it was run: as §1

[10] = biological target: ETV1 (Homo sapiens, UniProt P50549 1-477); details: protein: recombinant; tags: N-terminal GST; dsDNA, one strand shown
How it was run: as §1

[11] = biological target: T6, ERF (Homo sapiens, UniProt P50548 1-548); details: protein: recombinant; tags: N-terminal GST; dsDNA, one strand shown
T6 sequence: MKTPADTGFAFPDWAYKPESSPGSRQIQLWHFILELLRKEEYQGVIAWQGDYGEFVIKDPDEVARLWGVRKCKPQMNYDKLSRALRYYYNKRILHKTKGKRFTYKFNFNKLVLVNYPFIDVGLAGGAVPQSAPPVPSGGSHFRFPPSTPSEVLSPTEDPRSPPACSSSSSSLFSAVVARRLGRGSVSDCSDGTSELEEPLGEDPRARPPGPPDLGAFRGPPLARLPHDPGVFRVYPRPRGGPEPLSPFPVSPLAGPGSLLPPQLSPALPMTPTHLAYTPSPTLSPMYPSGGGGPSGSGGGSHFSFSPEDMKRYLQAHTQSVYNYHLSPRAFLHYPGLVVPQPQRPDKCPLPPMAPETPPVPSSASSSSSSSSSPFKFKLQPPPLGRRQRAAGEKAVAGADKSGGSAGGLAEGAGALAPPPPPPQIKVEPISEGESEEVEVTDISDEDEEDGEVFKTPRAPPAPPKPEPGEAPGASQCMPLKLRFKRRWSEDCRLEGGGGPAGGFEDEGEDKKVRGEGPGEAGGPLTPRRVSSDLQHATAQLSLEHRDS
How it was run: as §1

[12] = biological target: T7, ETV3L (Homo sapiens, UniProt Q6ZN32 1-361); details: protein: recombinant; tags: N-terminal GST; dsDNA, one strand shown
T7 sequence: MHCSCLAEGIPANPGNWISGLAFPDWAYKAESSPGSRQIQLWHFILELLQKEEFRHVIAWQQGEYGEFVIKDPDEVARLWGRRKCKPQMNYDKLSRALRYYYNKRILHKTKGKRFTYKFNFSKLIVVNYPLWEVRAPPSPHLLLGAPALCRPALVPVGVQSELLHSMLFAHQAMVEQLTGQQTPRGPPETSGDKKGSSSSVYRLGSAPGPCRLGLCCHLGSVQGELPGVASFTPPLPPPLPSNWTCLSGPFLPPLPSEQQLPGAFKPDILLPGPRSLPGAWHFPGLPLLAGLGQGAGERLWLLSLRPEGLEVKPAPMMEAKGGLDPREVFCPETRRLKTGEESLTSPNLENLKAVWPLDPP
How it was run: as §1

[13] = biological target: T8, ETS2 (Homo sapiens, UniProt P15036 1-469); details: protein: recombinant; tags: N-terminal GST; dsDNA, one strand shown
T8 sequence: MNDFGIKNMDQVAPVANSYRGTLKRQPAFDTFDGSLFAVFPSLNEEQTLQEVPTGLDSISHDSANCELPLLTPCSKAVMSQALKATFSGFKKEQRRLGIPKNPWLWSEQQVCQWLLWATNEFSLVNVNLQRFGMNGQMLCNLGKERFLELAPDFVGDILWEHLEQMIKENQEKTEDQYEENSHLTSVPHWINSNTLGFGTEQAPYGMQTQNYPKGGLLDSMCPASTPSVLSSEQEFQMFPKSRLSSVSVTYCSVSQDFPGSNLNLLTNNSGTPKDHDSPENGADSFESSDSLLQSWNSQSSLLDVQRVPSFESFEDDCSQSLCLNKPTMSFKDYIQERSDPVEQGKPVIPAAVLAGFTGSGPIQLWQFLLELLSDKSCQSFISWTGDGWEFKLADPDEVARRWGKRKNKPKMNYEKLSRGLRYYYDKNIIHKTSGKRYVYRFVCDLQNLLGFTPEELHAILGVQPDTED
How it was run: as §1

[14] = biological target: T9, SPDEF (Homo sapiens, UniProt O95238 1-335); details: protein: recombinant; tags: N-terminal GST; dsDNA, one strand shown
T9 sequence: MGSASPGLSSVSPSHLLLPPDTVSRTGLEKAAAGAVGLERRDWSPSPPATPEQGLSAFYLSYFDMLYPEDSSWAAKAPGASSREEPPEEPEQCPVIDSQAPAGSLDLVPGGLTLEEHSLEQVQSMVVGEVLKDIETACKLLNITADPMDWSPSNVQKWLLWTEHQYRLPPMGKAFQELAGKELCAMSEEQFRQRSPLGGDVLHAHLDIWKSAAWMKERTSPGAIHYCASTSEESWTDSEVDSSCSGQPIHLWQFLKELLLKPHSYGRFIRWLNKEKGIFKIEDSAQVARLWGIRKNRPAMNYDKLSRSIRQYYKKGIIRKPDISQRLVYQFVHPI
How it was run: as §1

[15] = biological target: T10, ETV7 (Homo sapiens, UniProt Q9Y603 1-341); details: protein: recombinant; tags: N-terminal GST; dsDNA, one strand shown
T10 sequence: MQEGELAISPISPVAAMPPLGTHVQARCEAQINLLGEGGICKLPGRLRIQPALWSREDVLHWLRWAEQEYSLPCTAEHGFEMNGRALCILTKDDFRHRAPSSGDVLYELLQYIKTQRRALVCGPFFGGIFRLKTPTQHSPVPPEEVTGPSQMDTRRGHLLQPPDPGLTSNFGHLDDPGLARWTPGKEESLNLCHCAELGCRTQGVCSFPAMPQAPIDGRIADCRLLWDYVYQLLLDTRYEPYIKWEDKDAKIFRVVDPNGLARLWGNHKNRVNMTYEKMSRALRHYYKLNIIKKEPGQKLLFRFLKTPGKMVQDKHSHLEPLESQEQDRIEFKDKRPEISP
How it was run: as §1

[16] = biological target: T11, ELF5 (Homo sapiens, UniProt Q9UKW6-2 1-255); details: protein: recombinant; tags: N-terminal GST; dsDNA, one strand shown
T11 sequence: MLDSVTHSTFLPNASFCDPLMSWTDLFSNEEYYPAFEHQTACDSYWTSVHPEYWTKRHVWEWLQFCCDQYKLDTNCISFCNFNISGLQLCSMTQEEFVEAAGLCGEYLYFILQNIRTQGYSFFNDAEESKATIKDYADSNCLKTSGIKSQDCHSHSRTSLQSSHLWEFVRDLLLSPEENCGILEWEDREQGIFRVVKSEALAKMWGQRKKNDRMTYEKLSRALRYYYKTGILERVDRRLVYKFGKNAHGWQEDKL
How it was run: as §1

[17] = biological target: T12, ETV3 (Homo sapiens, UniProt P41162-2 1-143); details: protein: recombinant; tags: N-terminal GST; dsDNA, one strand shown
T12 sequence: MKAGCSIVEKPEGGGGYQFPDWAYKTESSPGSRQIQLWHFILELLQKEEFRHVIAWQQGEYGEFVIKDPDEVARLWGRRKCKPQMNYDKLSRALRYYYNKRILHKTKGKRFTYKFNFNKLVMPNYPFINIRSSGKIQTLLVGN
How it was run: as §1

[18] = biological target: ETV6 (Homo sapiens, UniProt P41212 1-452); details: protein: recombinant; tags: N-terminal GST; dsDNA, one strand shown
How it was run: as §1

Chain of ETV5 (P41161 whole entry): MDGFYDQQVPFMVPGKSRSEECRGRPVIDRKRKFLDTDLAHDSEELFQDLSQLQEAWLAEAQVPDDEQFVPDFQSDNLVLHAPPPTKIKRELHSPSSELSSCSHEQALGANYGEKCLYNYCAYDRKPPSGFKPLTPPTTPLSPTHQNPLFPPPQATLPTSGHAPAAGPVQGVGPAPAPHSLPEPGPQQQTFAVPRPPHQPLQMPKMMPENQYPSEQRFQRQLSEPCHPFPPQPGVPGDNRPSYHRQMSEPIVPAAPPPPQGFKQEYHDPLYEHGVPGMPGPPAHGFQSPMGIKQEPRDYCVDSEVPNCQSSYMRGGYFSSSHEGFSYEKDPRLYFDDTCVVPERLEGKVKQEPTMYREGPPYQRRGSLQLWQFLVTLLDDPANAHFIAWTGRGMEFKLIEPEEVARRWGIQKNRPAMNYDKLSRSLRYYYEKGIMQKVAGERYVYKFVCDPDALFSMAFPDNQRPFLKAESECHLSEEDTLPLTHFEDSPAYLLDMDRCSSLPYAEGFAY
Chain of ETV6 (P41212 whole entry): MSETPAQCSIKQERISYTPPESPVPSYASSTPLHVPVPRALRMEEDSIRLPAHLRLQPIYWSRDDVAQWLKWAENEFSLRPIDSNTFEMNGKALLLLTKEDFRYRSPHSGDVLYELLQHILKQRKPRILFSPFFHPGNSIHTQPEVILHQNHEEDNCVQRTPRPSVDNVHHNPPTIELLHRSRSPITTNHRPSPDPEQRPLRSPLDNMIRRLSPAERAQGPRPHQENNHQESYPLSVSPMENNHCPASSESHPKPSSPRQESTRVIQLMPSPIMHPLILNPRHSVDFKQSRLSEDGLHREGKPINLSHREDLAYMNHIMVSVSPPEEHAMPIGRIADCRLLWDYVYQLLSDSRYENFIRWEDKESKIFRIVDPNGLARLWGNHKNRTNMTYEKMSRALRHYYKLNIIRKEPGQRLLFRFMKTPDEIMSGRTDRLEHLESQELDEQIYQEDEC
Chain of CRX (O43186 whole entry): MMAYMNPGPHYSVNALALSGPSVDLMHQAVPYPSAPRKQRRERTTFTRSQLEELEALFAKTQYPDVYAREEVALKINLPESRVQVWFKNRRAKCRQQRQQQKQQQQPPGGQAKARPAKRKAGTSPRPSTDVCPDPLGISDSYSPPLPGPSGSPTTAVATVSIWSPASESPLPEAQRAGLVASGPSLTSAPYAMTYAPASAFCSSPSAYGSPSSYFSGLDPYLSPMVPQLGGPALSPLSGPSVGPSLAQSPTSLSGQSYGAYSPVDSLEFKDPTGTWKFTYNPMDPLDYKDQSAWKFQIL
Chain of HSF1 (Q00613 whole entry): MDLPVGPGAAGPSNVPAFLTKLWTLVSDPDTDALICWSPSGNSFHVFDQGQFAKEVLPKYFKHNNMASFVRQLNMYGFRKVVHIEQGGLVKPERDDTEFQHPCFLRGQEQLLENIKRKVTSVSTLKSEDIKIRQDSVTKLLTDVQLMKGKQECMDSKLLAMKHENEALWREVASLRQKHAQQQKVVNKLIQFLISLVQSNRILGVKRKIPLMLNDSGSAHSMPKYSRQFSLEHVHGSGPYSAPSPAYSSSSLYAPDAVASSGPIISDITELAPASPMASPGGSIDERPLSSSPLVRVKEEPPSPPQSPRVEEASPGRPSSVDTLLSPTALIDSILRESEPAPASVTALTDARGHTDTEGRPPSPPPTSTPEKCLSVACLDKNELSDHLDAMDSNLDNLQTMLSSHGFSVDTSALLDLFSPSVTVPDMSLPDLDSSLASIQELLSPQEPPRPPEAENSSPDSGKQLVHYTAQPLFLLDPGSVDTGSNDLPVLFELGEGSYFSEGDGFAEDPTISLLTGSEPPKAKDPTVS
Chain of ETV1 (P50549 whole entry): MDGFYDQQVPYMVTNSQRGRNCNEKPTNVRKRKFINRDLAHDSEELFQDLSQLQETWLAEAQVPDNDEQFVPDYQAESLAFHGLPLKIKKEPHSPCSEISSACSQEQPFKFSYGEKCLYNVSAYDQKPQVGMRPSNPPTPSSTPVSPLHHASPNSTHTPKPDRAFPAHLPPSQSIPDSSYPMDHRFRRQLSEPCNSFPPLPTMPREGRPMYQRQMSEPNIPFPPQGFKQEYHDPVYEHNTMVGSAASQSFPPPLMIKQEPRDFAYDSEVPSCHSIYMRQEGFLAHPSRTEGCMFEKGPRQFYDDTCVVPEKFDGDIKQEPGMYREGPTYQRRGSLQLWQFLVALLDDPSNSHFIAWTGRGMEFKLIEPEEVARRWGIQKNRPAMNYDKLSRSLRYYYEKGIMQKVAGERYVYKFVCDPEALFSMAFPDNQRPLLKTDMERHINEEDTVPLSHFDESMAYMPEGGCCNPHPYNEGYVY
Chain of ELF4 (Q99607 whole entry): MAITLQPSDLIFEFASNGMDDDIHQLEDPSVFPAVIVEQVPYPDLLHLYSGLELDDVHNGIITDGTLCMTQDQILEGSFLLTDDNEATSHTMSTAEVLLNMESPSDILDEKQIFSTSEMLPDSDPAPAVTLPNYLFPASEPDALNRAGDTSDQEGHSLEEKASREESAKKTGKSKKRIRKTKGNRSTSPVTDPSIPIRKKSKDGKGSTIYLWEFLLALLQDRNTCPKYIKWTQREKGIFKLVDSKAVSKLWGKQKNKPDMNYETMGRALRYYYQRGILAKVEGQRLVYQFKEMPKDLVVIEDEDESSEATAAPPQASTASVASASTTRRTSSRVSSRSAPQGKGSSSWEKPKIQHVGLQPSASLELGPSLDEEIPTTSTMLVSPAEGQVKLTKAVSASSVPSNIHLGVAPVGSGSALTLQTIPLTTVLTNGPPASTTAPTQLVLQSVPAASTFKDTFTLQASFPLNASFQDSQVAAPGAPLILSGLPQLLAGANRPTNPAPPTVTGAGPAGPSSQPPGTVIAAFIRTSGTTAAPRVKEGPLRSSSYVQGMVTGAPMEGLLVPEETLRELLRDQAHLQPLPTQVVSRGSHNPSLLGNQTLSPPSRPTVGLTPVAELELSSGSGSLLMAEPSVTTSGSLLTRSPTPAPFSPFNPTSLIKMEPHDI

Sequence: GTTTCC
- binding signal [1]: 3.32 fold enrichment (6-mer frequency, TF over GST control)
- binding signal [2]: 3.01 fold enrichment (6-mer frequency, TF over GST control)
- binding signal [3]: 1.42 fold enrichment (6-mer frequency, TF over GST control)
- binding signal [4]: 2.6 fold enrichment (6-mer frequency, TF over GST control)
- binding signal [5]: 2.56 fold enrichment (6-mer frequency, TF over GST control)
- binding signal [6]: 2.16 fold enrichment (6-mer frequency, TF over GST control)
- binding signal [7]: 2.42 fold enrichment (6-mer frequency, TF over GST control)
- binding signal [8]: 2.55 fold enrichment (6-mer frequency, TF over GST control)
- binding signal [9]: 1.08 fold enrichment (6-mer frequency, TF over GST control)
- binding signal [10]: 2.65 fold enrichment (6-mer frequency, TF over GST control)
- binding signal [11]: 2.49 fold enrichment (6-mer frequency, TF over GST control)
- binding signal [12]: 2.7 fold enrichment (6-mer frequency, TF over GST control)
- binding signal [13]: 2.82 fold enrichment (6-mer frequency, TF over GST control)
- binding signal [14]: 2.75 fold enrichment (6-mer frequency, TF over GST control)
- binding signal [15]: 2.86 fold enrichment (6-mer frequency, TF over GST control)
- binding signal [16]: 3.9 fold enrichment (6-mer frequency, TF over GST control)
- binding signal [17]: 3.01 fold enrichment (6-mer frequency, TF over GST control)
- binding signal [18]: 3.24 fold enrichment (6-mer frequency, TF over GST control)
